In all, about 290,000 compounds went through this assay and about 11,000 (3.8%) were called active. The sample as a whole holds a higher share of actives than the screen did. Values without a mark were called inactive.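 How the source made its calls: active means mean replicate inhibition above about 79%, with every replicate also reaching it (limit read from the data); inconclusive means only one of the two criteria met; inactive means mean below limit and not every replicate reaching it.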

Chain of FAD-linked sulfhydryl oxidase ALR (Homo sapiens) (P55789 whole entry, looked up): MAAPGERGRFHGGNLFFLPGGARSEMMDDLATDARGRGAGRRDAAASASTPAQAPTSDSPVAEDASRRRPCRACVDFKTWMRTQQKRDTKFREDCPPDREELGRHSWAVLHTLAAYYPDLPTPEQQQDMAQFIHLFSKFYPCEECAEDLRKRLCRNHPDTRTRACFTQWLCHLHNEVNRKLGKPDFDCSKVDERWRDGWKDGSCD

This assay addresses FAD-linked sulfhydryl oxidase ALR (Homo sapiens) (UniProt P55789). In words: ALR-catalysed DTT oxidation blockers – biochemical, H2O2 detection, HRP-luminol luminescence, single point, primary screen (AID 485317). The conditions noted are these: purified ALR, stronger effect = higher value, concentration not given here.
The term inhibition denotes the relative decrease from the control value, in per cent. Turning to `CCOC(=O)C1Nc2ccc(C(F)(F)F)cc2C2C=CCC12` (stereo not drawn), the inhibition is -11.3%. The result for `CCN(CC)S(=O)(=O)c1ccc2[nH]c(=O)cc(C(=O)N(C)C3CCS(=O)(=O)C3)c2c1` (stereo not drawn) reads -1.56%; that for `O=C(CN1CCN(c2ccc(Cl)cc2)CC1)c1ccccc1`, 4.7%.

As for `Cc1ccccc1NC(=O)Nc1ccccc1N1CCCCC1`, the inhibition is -4.73%. Regarding `CCN(CC(=O)Nc1ccccc1C(F)(F)F)C(=O)CSCc1c(C)noc1C`, the inhibition was 6.19%. To `CCOc1cccc(/C=N/N2C(=O)CSC2=S)c1O` belongs 92.9% (active). The result for `O=C(c1ccc(Cl)nc1)N1CCN(S(=O)(=O)c2ccc3c(c2)OCCO3)CC1` reads 0.752%. To `Cc1ccc(CN2CC(C(=O)NNC(=O)Cn3ccc(C(F)(F)F)n3)CC2=O)cc1` (stereo not drawn) belongs -1.18%; to `CN(C(=O)COC(=O)Cc1ccccc1[N+](=O)[O-])C1CCS(=O)(=O)C1` (stereo not drawn), -19.5%; to `COc1ccccc1NS(=O)(=O)c1ccc(C)c(C(=O)NNC(=O)c2csc(N3CCOCC3)n2)c1`, -6.78%.

Regarding `Cc1cc(O)ccc1-c1cnc2ccccc2n1`, the inhibition is 58%. To `CC(NC(=O)C(C)(C)C)C(c1cccs1)N1CCN(Cc2ccccc2)CC1` (stereo not drawn) belongs -4.94%; to `Cc1ccc(N=C2NC(=O)/C(=C/C=C/c3ccco3)S2)cc1C`, 88.6% (active); to `NC(=O)c1c(NC(=O)CSc2nc(N)cc(=O)[nH]2)sc2c1CCCC2`, 36%. For the compound `Cc1ccc(-c2nc(C)sc2CC(=O)O)cc1`, the inhibition is 99.3% (active).

With `O=C(CN1CCN(c2ccc(O)cc2)CC1)Nc1cc(S(=O)(=O)N2CCOCC2)ccc1Cl`, the inhibition was 94.9% (active). Turning to `O=C(CSc1n[nH]c(-c2cccnc2)n1)Nc1ccc(Cl)cc1`, the inhibition is 5.84%. As for `Cc1ccc(OCC(=O)NC(C)c2ccccc2)cc1C` (stereo not drawn), the inhibition is -10.2%. The result for `Cc1ccc(-c2nn(-c3ccccc3)cc2CN(Cc2ccccc2)C(=O)CCC(=O)O)o1` reads 97.6% (active); that for `CCN(C(=O)COC(=O)Cc1c(F)cccc1Cl)c1c(N)n(Cc2ccccc2)c(=O)[nH]c1=O`, -2.58%; that for `O=C(NCCC1CCCCN1S(=O)(=O)c1ccc(Cl)cc1)C(=O)NCc1ccco1` (stereo not drawn), -1.02%. Take `Oc1cc(O)c2c(c1)OC(c1ccc(O)c(O)c1)C(O)C2` (stereo not drawn): the inhibition was 98.2% (active). The result for `Cc1nn(CC#N)c(=O)n1N(C)c1ncc(C(F)(F)F)cc1Cl` reads 0.914%; that for `O=C(c1ccc(NS(=O)(=O)c2ccc3[nH]c(=O)[nH]c3c2)cc1)N1CCCCC1`, 0.0938%; that for `COc1cccc2sc(Nc3nc(C)c(C(C)=O)s3)nc12`, 32.7%. Regarding `O=C(OCc1nc2ccccc2[nH]1)C1CCCCC1`, the inhibition is 0.03%. The result for `O=C(C1CCCN(S(=O)(=O)c2ccccc2)C1)N1CCN(c2ccc(F)cc2)CC1` (stereo not drawn) reads 19.8%; that for `Nc1c(C(=O)Nc2ccc3c(c2)OCCO3)nnn1Cc1ccccc1`, -23.5%. The result for `COc1ccc(N2CCN(C(=O)COC(=O)c3cccc(S(=O)(=O)Nc4ccccc4OC)c3)CC2)cc1` reads 1.72%; that for `COc1ccc(CCNC(=S)N2CCN(S(=O)(=O)c3ccc(Cl)cc3)CC2)cc1`, -0.053%; that for `CC(C)/C=N/NC(=O)c1cc(Br)ccc1O`, 44.3%.

Consider `Cc1ccccc1CSCC(=O)NC(=O)NC(C)(C)C`, for which the inhibition is -23.2%.

Turning to `CC1=NN(C(N)=S)C(=O)C1N=Nc1cc(Cl)ccc1Cl` (stereo not drawn), the inhibition is 34.1%. As to `Cc1cc(NC(=O)COC(=O)COc2ccc(Cl)cc2C)c([N+](=O)[O-])cc1C`, the inhibition was 89.5% (active). The result for `CCCc1ccc(C(=O)COC(=O)CN2C(=O)NC3(CCCCC3C)C2=O)cc1` (stereo not drawn) reads -2.13%; that for `COc1cccc(CC(=O)OCC(=O)NCc2ccc3c(c2)OCO3)c1`, -0.907%; that for `Cc1ccc(C(=O)NCC(=O)NC2CC2)cc1`, 0.292%. The result for `CCOc1ncccc1C(=O)OCC(=O)N1c2ccccc2CC1C` (stereo not drawn) reads 2.2%; that for `S=c1[nH]nc(-c2ccco2)n1/N=C/c1ccc(Br)s1`, 68.5%; that for `CCn1c(SCC(=O)Nc2ccc(Br)cc2)nc2sc3c(c2c1=O)CCN(C)C3`, 99% (active). In the case of `CCc1nnc(NS(=O)(=O)c2ccc(NS(=O)(=O)c3ccccc3)cc2)s1`, the inhibition is 35.6%. The result for `CCc1nnc(NC(=O)CSc2nnc(Cc3ccccc3)n2-c2ccc(OC)cc2)s1` reads -14.6%. On to `Cc1ccc(-c2csc(NCCc3nc4cc(Cl)c(Cl)cc4n3CCOCCO)n2)cc1`, for which the inhibition is -6.99%.

Consider `CCn1c(CSCc2c(Cl)cccc2Cl)n[nH]c1=S`, for which the inhibition was 67.9%. To `O=C(NCc1ccccc1CN1CCCC1)c1cccc(S(=O)(=O)Nc2ccc(F)cc2)c1` belongs -1.54%; to `O=C(NCC#CCSc1nnc(-c2cccc3ccccc23)o1)c1cccs1`, -4.12%. With `Cc1cc(C(=O)CSc2nc(N)cc(=O)[nH]2)c(C)n1CCc1ccc(Cl)cc1`, the inhibition was 3.32%. To `O=C1N[C@H](Cc2c[nH]c3ccccc23)COC(=O)[C@H](Cc2ccc(F)cc2)C/C=C\C[C@H]1CC(=O)N(CCO)Cc1ccccc1` belongs -0.125%; to `CC(C)n1ncc2c(C(=O)Nc3ccc(CC#N)cc3)cc(C3CC3)nc21`, -14.1%; to `CC(C)n1c(NCc2c[nH]c3ccccc23)nc2ccccc21`, 97.9% (active). For the compound `CC1CCCCC1NC(=O)Cn1c(=O)cnc2ccccc21` (stereo not drawn), the inhibition is -5.91%. For `Oc1c(C(c2ccco2)N2CCC3(CC2)OCCO3)sc2ncnn12` (stereo not drawn), the inhibition is -33.4%. Consider `COc1ccccc1C(CNC(=O)c1cccc(NS(=O)(=O)c2ccc(Br)cc2)c1)N(C)C` (stereo not drawn), for which the inhibition is -2.7%. The result for `C#CCNC(=O)[C@H](Cc1ccc(C(=O)c2ccccc2)cc1)NC(=O)OC(C)(C)C` reads -2.67%. Turning to `CC(C)NC(=O)Nc1cccc2c1O[C@@H](CN(C)S(=O)(=O)c1ccc(F)cc1)[C@@H](C)CN([C@H](C)CO)C2=O`, the inhibition was -3.22%. The result for `NC(=O)c1ccccc1NC(=O)c1ccccc1F` reads 0.399%; that for `Cn1c(-c2sccc2OCc2cccc(C(F)(F)F)c2)n[nH]c1=S`, 1.68%; that for `Cc1onc(-c2ccccc2)c1C(=O)NNC(=S)NC(=O)c1ccc(F)cc1`, 93.4% (active).

(Values after PubChem BioAssay AID485317 (Broad Institute, 2010).)
